Each structure is given as a SMILES string. The whole screen tested about 2,300 compounds, of which about 170 (7.4%) were called active.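 The calls were made as follows: active = over 5% cells positive for green fluorescent reporter, or over 2% positive for both it and APC stain; inactive = the rest, inconclusive results apart.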 Many of the other results were omitted from the sample, so actives are more common in it than they were.

We go through one compound from PubChem BioAssay AID651707 (NMMLSC, 2012).

The nature of the test: fluorescent artefacts in myeloid progenitor cells – cell-based, flow cytometry, GFP/APC, Cherry Pick01, artefact control for AML myeloid differentiation project, confirmation (AID 651707).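 Also: range taken on the double positive population between DMSO and positive control.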 As to conditions: ER-HoxA9 myeloid progenitors, no estrogen, GFP autofluorescence flow cytometry; hits give high values. (In general: Flow cytometry measures light scatter and fluorescence of single cells or particles in a stream.)
Take `CC/C(=N\NC(=O)c1ccccc1O)c1c(O)n(Cc2ccccc2)c(=O)[nH]c1=O`: the fluorescence response was 5.1% (active).
